Screening results: PubChem BioAssay, several laboratories
HIF-2a block = HIF-2a inhibition | 786-0 RCC cells HIF-2a reporter, luciferase luminescence, overnight | inhibition, % at 18.8 µM | 360,000 tested, 0.72% active | AID 624352;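 active means inhibition of the luminescence signal of 40% or more relative to plate controls, in a single-dose primary screen at 18.75 µM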
KKLEB tox = counter-screen for CF NF-kB inhibitors: cytotoxicity | KKLEB CF airway cells viability, ATPlite luminescence, overnight; stronger effect = lower value; cells stimulated with P. aeruginosa culture filtrate | activity change (cytotoxicity), % at 5 µM | 360,000 tested, 0.36% active | AID 602141;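 active means corrected activity change at or below -50% at 5 µM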
Peg3 prom inh-1 = Peg3 promoter activity inhibition | HeLa PEG-Prom luciferase reporter, luminescence, overnight | inhibition, % at 20 µM | 360,000 tested, 1.7% active;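 active means inhibition of at least 50% at 20 µM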
Shn3 inh set2 = inhibitors of Schnurri-3 3'UTR reporter in osteoblasts | inhibition, % at 12.5 µM | Clone20 osteoblast Shn3 3'UTR firefly luciferase, 24 h | 360,000 tested, 0.52% active;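 active means mean inhibition of at least 75% with every replicate also reaching 75%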
CF NFkB block = blocks PAF-induced NF-kB reporter in cystic fibrosis cells. inhibition, % at 5 µM. KKLEB NF-kB-GFP reporter, GFP fluorescence overnight. 360,000 tested, 0.86% active;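 active means at least 50% inhibition at 5 µM, scaled per plate between neutral and stimulator controls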;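 further: PAF is a Pseudomonas aeruginosa culture filtrate used as stimulus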
Peg3 prom inh-2 = confirmation of Peg3 promoter inhibitors | shares compounds with Peg3 prom inh-1 | HeLa PEG-Prom luciferase reporter, luminescence, overnight | inhibition, % at 20 µM | 1,300 tested, 84% active | AID 602417;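 active means at 20 µM dose, 40% or more inhibition averaged across four replicates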
Of the large screens only hits and unclear results are named; the others gave an inactive call (follow-up assays come after a bar, where shown). This is a sample that favours compounds with a hit; in the whole collection about 2.6% have one here.

COC(=O)[C@H](C)NC(=O)NCc1ccc(S(N)(=O)=O)cc1	none
CCc1nc2ccc(C(=O)N3CCN(S(=O)(=O)CC)CC3)cn2c1N(CC)Cc1cccc(Br)c1	none
Cc1ccc2[nH]c(=O)c(C3C(C#N)=C(N)Oc4c3ccc3cccnc43)cc2c1 (stereo unspecified)	Peg3 prom inh-1 50 | Peg3 prom inh-2 48
CC(C)n1nc(C(=O)Oc2cc(Cl)ccc2Cl)c2ccccc2c1=O	Peg3 prom inh-1 53.5 | Peg3 prom inh-2 65.1
COc1cc(/C=C/C(=O)CC(=O)/C=C/c2ccc(O)c(OC)c2)ccc1O	Peg3 prom inh-1 64 | Peg3 prom inh-2 inactive
COc1cccc(NC(=O)C2CCCN2C(=O)Nc2ccccc2)c1 (stereo unspecified)	none
CC(C)C(=O)N1CCN(c2ccc(NC(=O)c3ccc(Br)o3)cc2)CC1	none
CCCCN(C(C)=O)c1c(CC)nc2ccc(C(=O)NCCOc3ccc(OC)cc3)cn12	none
Nc1ccc(N=Nc2ccccc2)c2cccnc12	none
CC(=O)NC(c1ccccc1)c1cc(Cl)c2cccnc2c1O (stereo unspecified)	Peg3 prom inh-1 51 | Peg3 prom inh-2 65
COc1ccc(CC(=O)N(Cc2ccccc2)c2ccccc2)cc1S(=O)(=O)N1CCOCC1	Peg3 prom inh-1 56.3 | Peg3 prom inh-2 47.4
O=C(Nc1ccccc1)c1nc[nH]c1C(=O)NCCCCCCNC(=O)c1[nH]cnc1C(=O)Nc1ccccc1	Peg3 prom inh-1 62 | Peg3 prom inh-2 57
CC(=O)OCCNc1cc(SCc2ccco2)c2nonc2c1[N+](=O)[O-]	Peg3 prom inh-1 52 | Peg3 prom inh-2 69
CN(C)C(=O)c1cccc(-c2cnc3c(NC=O)cc(-c4cccc(C(F)(F)F)c4)cn23)c1	Peg3 prom inh-1 57 | Peg3 prom inh-2 61
CCN1CCCC1CN(Cc1cc2ccc(C)cc2[nH]c1=O)C(=S)Nc1ccc(OC)cc1 (stereo unspecified)	Peg3 prom inh-1 63 | Peg3 prom inh-2 80
C=Cc1ccc(CC2(C)C(=O)Nc3ccc(Cl)cc32)cc1 (stereo unspecified)	none
N/C(=N\O)c1cn(Cc2ccccc2Cl)c2ccccc12	none
Nc1ccc(-c2nc3ccc(C(=O)O)cc3s2)cc1	HIF-2a block 88, Peg3 prom inh-1 101 | Peg3 prom inh-2 94
COc1ccc(C(=O)C(C)OC(=O)C2CC3CCCC(C2)C3=O)cc1 (stereo unspecified)	none
Cc1cc(C)c(S(=O)(=O)Nc2ncn[nH]2)c(C)c1	none
COc1cc(C=NO)nc(-c2ccccn2)c1	Peg3 prom inh-1 52, Shn3 inh set2 93 | Peg3 prom inh-2 65
COc1ccc(-c2cc(C(=O)N(C)Cc3cccc(OC)c3OC)c3ccccc3n2)cc1OC	Peg3 prom inh-1 55 | Peg3 prom inh-2 56
CC(=O)N1CCN(C(=S)Nc2ccc(Oc3ccccc3)cc2)CC1	none
CC(C)[C@H](NC(=O)c1cccc(S(=O)(=O)N2CCOCC2)c1)C(=O)OCC(=O)Nc1cccc(Br)c1	none
C[C@@]12C(=O)N(c3ccc(Br)cc3)C(=O)N1[C@@H]1c3ccccc3OC[C@@H]1[C@H]2c1ccccc1	none
COCCCNCCCOc1ccc(Cl)cc1C(C)(C)C	Peg3 prom inh-1 62 | Peg3 prom inh-2 inactive
CCOC(=O)c1c(NC(C)=O)sc2c(OCCN(CC)CC)c(Br)ccc12	none
O=C(NCCOc1ccccc1F)C1CCC(=O)N(CC2CCCCC2)C1 (stereo unspecified)	none
O=C(c1ccco1)N1CCN(c2ncnc3c2[nH]c2ccc(Br)cc23)CC1	Peg3 prom inh-1 73.3 | Peg3 prom inh-2 84.9
CC(=O)NC(c1cc(F)c2cccnc2c1O)C1CC1 (stereo unspecified)	none
CCOC(=O)CNC(=O)COc1coc(CN2CCN(c3ccccc3F)CC2)cc1=O	none
CCOC(=O)c1sc2nc(CSc3ccccc3)nc(N3CCCN(C)CC3)c2c1C	Peg3 prom inh-1 65 | Peg3 prom inh-2 94
CCNS(=O)(=O)c1ccc(CCC(=O)N2CCC(C)CC2)cc1	none
CCN1CCc2c(sc(NC(=O)c3ccc(S(=O)(=O)N4CCOCC4)cc3)c2C(=O)OC)C1	Peg3 prom inh-1 76 | Peg3 prom inh-2 inactive
O=C(/C=C\Nc1ccc2c(c1)OCO2)c1ccccn1	HIF-2a block 71, KKLEB tox -54, Peg3 prom inh-1 85 | Peg3 prom inh-2 71
CCn1c(/C=C2\C(=O)Nc3ccccc32)nc2ccccc2c1=O	Peg3 prom inh-1 52 | Peg3 prom inh-2 inactive
NC(=O)C1CCCN(S(=O)(=O)c2ccc3ccccc3c2)C1 (stereo unspecified)	none
COc1ccc(-n2ncc3c(N4CCN(c5cc(C)ccc5C)CC4)ncnc32)cc1	none
OC(c1cccc(Cl)c1)c1nc(/C=C/c2ccccc2)cs1 (stereo unspecified)	none
CCN1CCc2c(sc(NC(=O)c3ccc(S(=O)(=O)N4CCCCCC4)cc3)c2C(=O)NC)C1	Peg3 prom inh-1 71 | Peg3 prom inh-2 62
NC(=O)c1cc([N+](=O)[O-])ccc1NCc1ccc(F)cc1	none
COc1cccc(CNC(=O)[C@@H]2CCCN2C(=O)[C@H]2CCCCN2C(=O)c2c(F)cccc2F)c1	none (no result: KKLEB tox, Peg3 prom inh-1, Shn3 inh set2, CF NFkB block)
COc1cc(C(C[N+](=O)[O-])c2c(N)n(C)c(=O)n(C)c2=O)ccc1O (stereo unspecified)	none
COc1ccc(C(O)(CC(C)C)C(CN2CCOCC2)c2ccccc2)cc1 (stereo unspecified)	Peg3 prom inh-1 71 | Peg3 prom inh-2 73
C=CCc1cccc(/C=N/NC(=O)C(C)Nc2ccc(C)cc2)c1O (stereo unspecified)	Peg3 prom inh-1 55 | Peg3 prom inh-2 41
COc1ccc(OC(=O)C(C)N2C(=O)c3ccccc3C2=O)cc1 (stereo unspecified)	none
COc1ccccc1CN(C)C(=O)c1cc(-c2cccs2)nc2ccccc12	Peg3 prom inh-1 69 | Peg3 prom inh-2 81
Cc1ccc(C)c(CN2CCC(CNC(=O)Nc3ccc(F)c(Cl)c3)CC2)c1	Peg3 prom inh-1 68 | Peg3 prom inh-2 98
COc1ccc(CNC(=O)CSc2nnc(C3CC3)n2C2CC2)cc1	none
COc1ccccc1CCC(=O)N(C)CC(=O)Nc1ccc(Cl)c(C(F)(F)F)c1	none
Cc1cc(Cl)n2ncc(-c3ccccc3)c2n1	Peg3 prom inh-1 87 | Peg3 prom inh-2 68
CCCCC(NC(=O)Cc1c(C)c2cc3c4c(oc3c(C)c2oc1=O)CCCC4)C(=O)O (stereo unspecified)	none
Cc1c([N+](=O)[O-])cc(N2C(=O)C=CC2=O)cc1[N+](=O)[O-]	Peg3 prom inh-1 105 | Peg3 prom inh-2 98
Cc1cc(C(=O)N/N=C/c2cc(Br)ccc2OC(=O)c2ccccc2)n[nH]1	none
